# Screens as filed in PubChem BioAssay.
# Most compounds without a hit are left out; they make up all but 2.3% or so of the library.
# Tau fluor cs = counter-screen for tau fibril formation inhibitors; AID 1463; tau K18 P301L Alexa594 fluorescence, heparin fibrillization; 280,000 tested, 0.93% active; Potency, µM (titrated, usually from 57.7 µM), without a hit: at the highest dose activity change, negative = decrease; note: potency is the fitted concentration of half-maximal effect; nearly all actives have a fitted effect of over 55% in size
#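 Human K18 P301L tau (15 uM unlabeled plus 0.24 uM Alexa 594-labeled, final) in 100 mM sodium acetate pH 7 was mixed with compound and 20 uM heparin and incubated 6 hr at 37 C.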
# USP1 inh = inhibitors of human USP1/UAF1 deubiquitinase. 390,000 tested, 0.23% active. Potency, µM (titrated, usually from 57.1 µM), for the others: at the top dose activity change, negative = inhibition, hits mostly inhibitors. recombinant USP1/UAF1, Ub-Rhodamine cleavage fluorescence; note: potency is the fitted concentration of half-maximal effect; nearly all actives have a fitted effect of over 60% in size
# Target sequence (O94782 whole entry, looked up): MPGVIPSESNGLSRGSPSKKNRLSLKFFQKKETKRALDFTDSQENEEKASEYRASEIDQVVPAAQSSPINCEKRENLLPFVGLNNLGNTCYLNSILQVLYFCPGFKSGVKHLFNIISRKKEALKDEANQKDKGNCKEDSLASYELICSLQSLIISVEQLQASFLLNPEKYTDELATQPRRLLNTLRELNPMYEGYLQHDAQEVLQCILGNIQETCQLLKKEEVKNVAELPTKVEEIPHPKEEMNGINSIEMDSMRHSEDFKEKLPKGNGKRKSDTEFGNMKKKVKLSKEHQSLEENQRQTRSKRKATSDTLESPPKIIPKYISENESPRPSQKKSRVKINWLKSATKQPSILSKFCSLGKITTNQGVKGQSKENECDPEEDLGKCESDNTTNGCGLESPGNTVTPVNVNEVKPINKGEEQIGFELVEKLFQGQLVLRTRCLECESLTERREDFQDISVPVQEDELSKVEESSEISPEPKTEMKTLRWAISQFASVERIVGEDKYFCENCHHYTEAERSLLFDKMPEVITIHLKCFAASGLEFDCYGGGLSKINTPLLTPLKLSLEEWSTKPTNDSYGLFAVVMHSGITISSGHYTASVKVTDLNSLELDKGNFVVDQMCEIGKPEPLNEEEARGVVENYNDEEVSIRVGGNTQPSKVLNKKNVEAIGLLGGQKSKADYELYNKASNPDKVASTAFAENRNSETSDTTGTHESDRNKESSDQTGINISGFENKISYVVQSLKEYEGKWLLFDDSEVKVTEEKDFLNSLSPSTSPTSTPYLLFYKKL
#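 Step one: compound is pinned into 1nM USP1/UAF1 in HEPES pH 7.8 buffer with TCEP. Step two: 15 min room-temperature incubation. Step three: Ub-Rho (150nM final) starts cleavage, tracked by fluorescence over six one-minute reads.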
# Coupling enz = inhibits coupling enzyme system, counter-screen for aldolase hits | coupling enzyme system counterscreen, AmpLite Red fluorescence | 290,000 tested, 0.67% active | activity change, negative = inhibition, % at 58.2 µM, hits read low | AID 2472; in the data active = activity change below about -30%
#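 Fluorescence at 525 nm excitation and 598 nm emission measured inhibition of the coupled detection system without aldolase. Compounds (at 57.5 uM final) were preincubated 10 min at room temperature with coupling enzyme reagent before a 20 min substrate/AmpLite Red step.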
# Tau fibril FP = inhibitors of human tau fibril formation. AID 1468. Potency, µM (highest dose often 57.7 µM), without a hit: top-dose activity, negative = inhibition, actives largely listed as inhibitors. 280,000 tested, 0.39% active. K18 P301L tau heparin fibrillization, Alexa594 FP, 6 h; note: potency is the fitted concentration of half-maximal effect; nearly all actives have a fitted effect of over 55% in size
#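 K18 P301L tau (15 uM unlabeled/0.24 uM Alexa 594-labeled, final) + compound + heparin 20 uM final; 100 mM NaOAc pH 7; 6 hr 37 C; ThT 30 uM final added, 1 hr RT; FP ex 555/em 632 nm.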
# Tau fibril ThT = blocks human tau fibril formation measured by thioflavin T | P10636 | recombinant tau K18 P301L, heparin-induced fibrillization, ThT fluorescence | Potency, µM (titrated, usually from 57.4 µM), without a hit: top-dose activity, negative = inhibition, hits mostly inhibitors | 270,000 tested, 2.1% active | AID 1460; note: potency is the fitted concentration of half-maximal effect; nearly all actives have a fitted effect of over 55% in size
#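 Fibril formation assay: tau K18 P301L at 15 uM with trace Alexa 594 label, heparin inducer 20 uM, pH 7 sodium acetate buffer, 37 C for 6 hr; endpoint ThT signal.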
# Starred values were filed as active, the others as inactive; ? = inconclusive; · = not tested or not shown; [ ] = remark or other dose. Unless noted, calls come from the whole dose curve; as a rule, active = well fitted curve in the direction sought with a large enough effect; inconclusive = small, poorly fitted or top-dose-only effect, or another doubt; inactive = no such curve, though single readings can be large; an effect the other way counts as inactive or inconclusive. % is set by controls: 0 for no effect and ±100 for the full control effect.
SMILES,Tau fluor cs,USP1 inh,Coupling enz,Tau fibril FP,Tau fibril ThT
O=C(NCCn1cc(SCc2ccccc2)c2ccccc21)c1cccs1,5.6µM*[quencher],-9%,·,?,?
COc1ccc(NC(=O)Nc2ccc(N(C)C)cc2)cc1,?,-11%,-5,10%,13µM*
O=S1(=O)C=C(Sc2nc3cc(Cl)ccc3o2)c2ccccc21,7.1µM*[quencher],-21%,-1,25µM*,?
Cc1ccc(C)c2[nH]c(=O)c(C(c3nnnn3Cc3ccccc3)N3CCc4ccccc4C3)cc12 (stereo not drawn),-21%,?,-29,?,22µM*
Cc1oc(C)c2c(=O)ccc3c(c12)OC(N)=C(C#N)C3c1ccccc1 (stereo not drawn),?,?,-2,?,25µM*
CC(=O)N1CCc2[nH]c3ccc(C)cc3c2C1,·,-23%,-2,·,·
O=S(=O)(Nc1ccccc1O)c1cccc2cccnc12,-24%,-20%,-17,1%,-8%
CCOc1cc(/C=C2/C(=O)ON=C2C)ccc1O,·,-17%,-1,·,·
Cc1cc(Nc2ccc(Br)cc2)nc(-c2ccccc2O)n1,·,-21%,-1,·,·
C/C(=N\Nc1nc2c(s1)CCCC2)c1ccc(Cl)cc1,25µM*[quencher],-7%,-1,-12%,14µM*
CCOC(=O)c1sc(N/N=C/c2ccccc2)nc1C,?,-25%,-5,-3%,?
O=C(C1=COCCO1)N1CCN(S(=O)(=O)c2cccc(F)c2)CC1,·,-7%,·,·,·
CSc1ccc(C2C(C#N)=C(N)Oc3c2ccc(=O)c2c(C)oc(C)c32)cc1 (stereo not drawn),?,?,-36*,?,25µM*
COc1ccc(C2=NNC(=Nc3cc(S(=O)(=O)N(C)C)ccc3C)SC2)c(OC)c1,-16%,-24%,-1,-17%,?
CCOc1cc(/C=N/NC(=O)c2cccs2)cc([N+](=O)[O-])c1O,?,-5%,1,3%,10µM*
COC(=O)c1ccccc1NC(=O)c1cc(CN2CCOCC2)on1,-3%,11%,·,-5%,2%
Cc1ccccc1OCC(=O)N(Cc1ccco1)c1c(N)n(Cc2ccccc2)c(=O)[nH]c1=O,·,-10%,·,·,·
Oc1ccccc1C1Nc2cccc3cccc(c23)N1,11%,-24%,-34*,6%,7%
Nc1ccc2nc(-c3ccc(O)cc3)sc2c1,?,-17%,·,3%,7.9µM*
O=C(/C=C/c1ccccc1)c1cc(Br)ccc(=O)c1O,?,-22%,-3,?,14µM*
O=C(N/N=C/c1ccc(Sc2ccccn2)o1)c1cc2ccccc2cc1O,?,?,5,-1%,14µM*
CCC(CC)C(=O)Nc1cccc(-c2nc3cccnc3s2)c1,-2%,-1%,·,-5%,5%
O=C(COC(=O)/C=C/c1ccc(F)cc1)NC(=O)NCc1ccccc1,·,-13%,·,·,·
COc1cc(C(=O)Nc2ccc(N(C)C)cc2)cc(OC)c1OC,-17%,?,0,10%,16µM*
CCOC(=O)C1=C(c2ccccc2)O/C(=C(/C#N)C(F)(F)F)S1,?,·,0,?,16µM*
SMILES,Tau fluor cs,USP1 inh,Coupling enz,Tau fibril FP,Tau fibril ThT
COc1ccc(OC)c(-c2csc(NC(=O)CSc3ccc([N+](=O)[O-])cc3)n2)c1,11µM*[quencher],-9%,-3,-4%,?
Cn1c(N)c(C(=O)COC(=O)c2cc(-c3ccco3)nc3ccccc23)c(=O)n(Cc2ccccc2)c1=O,?,·,2,?,13µM*
COc1ccccc1/C=N/n1cnnc1,2%,?,1,4%,1%
O=C(N/N=C/c1cccc([N+](=O)[O-])c1O)c1cccs1,-12%,-19%,2,15%,5µM*
Oc1c(C=C2N=c3ccccc3=N2)sc(=S)n1C1CCCC1,2%,-18%,-21,1%,4%
CCOC(=O)CCCNC(=O)N1CCc2nc(-c3ccccc3)c3c(c2C1)CO[C@@H](C)C3,-3%[11.6 µM],·,2,0%[11.6 µM],-1%[11.5 µM]
C[C@@H]1CN([C@H](C)CO)C(=O)c2cc(Br)cnc2O[C@@H]1CN(C)C(=O)Nc1cccc(F)c1,·,-24%,·,·,·
COc1ccc(OC)c(CN2CCN(C(=O)CNC(=O)c3ccccc3F)CC2)c1,·,-2%,·,·,·
Cc1nc(NC(=O)c2ccccc2)sc1-c1csc(Nc2ccc(Cl)cc2)n1,8.9µM*[quencher],·,1,5%,5µM*
CC(=O)c1ccc(Nc2nc(-c3sc(C)nc3C)cs2)cc1,·,-5%,·,·,·
CN(C)[C@@H]1C(=O)C(C(=O)NCN2CCCC2)=C(O)[C@@]2(O)C(=O)C3=C(O)c4c(O)cccc4[C@@](C)(O)C3CC12 (stereo partly drawn),?,·,-39*,?,14µM*
NC(=Nc1ccc(N)cc1)C(N)=Nc1ccc(N)cc1,?,-18%,-9,?,8.9µM*
COc1cccc([C@@H]2Oc3ccc(Br)cc3C[C@H]2OC(=O)Nc2ccc(OC(F)F)cc2)c1,?,·,-4,-9%,-18%
O=C1Nc2ccccc2/C1=N\N=C\C1=C(N2CCOCC2)C(=C\c2ccccc2)/CC1,?,·,-4,?,7.1µM*
CCOC(=O)C1=C(C)OC(=Cc2ccc(OC)cc2)C1=O,·,-24%,·,·,·
CCN1C(=O)/C(=C2\C=Cc3ccccc3N2CC)SC1=S,?,-3%,-3,12%,6.3µM*
COc1ccccc1/C=C/C(=O)Nc1nc2n(n1)C(c1ccc(F)cc1)C=C(c1ccccc1)N2 (stereo not drawn),1%,-22%,·,3%,-7%
COc1ccc(Cc2nc3ccccc3n2Cc2ccccc2C)cc1,-14%,-23%,·,-14%,?
C=CCOc1c(Cl)cc(CNc2ccc(N(C)C)cc2)cc1OC,1%,?,-79*,0%,10%
CCOC(=O)c1ccc(NC(=O)Nc2ccc3c4c(cccc24)C(=O)N3CC)cc1,3.2µM*[quencher],?,-1,-13%,?
O=c1[nH]nc(CNc2ccc(O)cc2)c2ccccc12,?,?,-49*,?,32µM*
O=[N+]([O-])c1ccc(N=NNc2ccccc2)cc1,14µM*[quencher],-21%,0,2%,8.9µM*
CCCN1C=CC(=C/C=C(\C#N)C(=O)OCC)C=C1,-3%,·,-4,9%,?
CC(=O)c1c(N2CCOCC2)nc2ccc(Br)cc2c1-c1ccccc1,-10%,?,1,0%,·
CCC(=O)N1CCN(c2nc3c(C)cccc3s2)CC1,-9%,-2%,·,-2%,?
